Compounds with a hit are over-represented: about 19% of the library has one in this group of screens.
ELG1 DNA repair = inhibitors of ELG1-dependent DNA repair in HEK293T cells | AID 504467 | Potency, µM (top dose mostly 46.1 µM), for inactives: at the top dose activity change, negative = inhibition, most hits filed as inhibitors | 330,000 compounds, 2.3% hits | HEK293T ELG1-luciferase reporter, luminescence, 16 h; DNA damage induced by 5-fluorouridine; note: potency is the fitted concentration of half-maximal effect; nearly all actives have a fitted effect of over 55% in size
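DMSO vehicle served as the neutral condition. Each well held 2,000 cells given 5-fluorouridine plus compound; after 16 hr at 37 °C/5% CO2, ONE-Glo was added and luciferase measured 30 min later.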
DT40 TDP1 no CPT = qHTS for Inhibitors of human tyrosyl-DNA phosphodiesterase 1 (TDP1): qHTS in cells in absence of CPT. 420,000 compounds, 15% hits. Potency, µM (top dose mostly 46.2 µM), inactives show at the top dose activity change, negative = growth inhibition, most hits filed as inhibitors. DT40 Tdp1-/- hTDP1 cells, no CPT, ATP luminescence, 48 h. AID 686978, 2013; note: potency is the fitted concentration of half-maximal effect; nearly all actives have a fitted effect of over 55% in size
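A cellular qHTS used chicken DT40 cells lacking endogenous Tdp1 but carrying stably transfected human TDP1. Compounds were applied without camptothecin, and cell growth kinetics were judged by ATP-dependent luminescence after ≥48 hr.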
HT1080-NT tox = kills 2HG-producing HT-1080-NT fibrosarcoma cells; HT-1080-NT fibrosarcoma viability, CellTiter-Glo ATP luminescence, 48 h; Potency, µM (highest dose often 46.1 µM), without a hit: at the highest dose activity, negative = less viability, actives largely listed as cytotoxic; 360,000 compounds, 1.6% hits; AID 686970;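 note: NT is the 2HG producing partner of a matched IDH1 knockdown line; potency is the fitted concentration of half-maximal effect; 0% = DMSO-treated cells and -100% = media-only wells without cells; nearly all actives have a fitted effect of over 55% in size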
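Viability by CellTiter-Glo luminescence after 48 h compound exposure at 37C of HT-1080-NT cells (750/well, RPMI, 5% FBS). % activity scaled between DMSO wells and medium-only wells, then curve-fitted and categorized by curve class.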
IL1B secr inh = inflammasome signaling inhibition, IL-1 beta readout. THP-1 LPS/ATP IL-1B secretion, AlphaLISA, 16 h; active compounds read low. activity change, % at 57.5 µM. 360,000 compounds, 4.7% hits. AID 743279; in the data active = activity change below about -50%; inconclusive = mostly about -30% to -49%
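THP-1 cells pretreated 1 hr with compounds (up to 57.5 uM final), then stimulated with LPS (250 ng/mL final) plus ATP (1.25 mM final); secreted IL-1B measured by AlphaLISA after 16 hr, decreased signal indicating inhibition.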
HT1080 IDH1KD tx = kills HT-1080 cells with IDH1 knockdown; 360,000 compounds, 2% hits; Potency, µM (top dose mostly 46.1 µM), for inactives: at the top dose activity, negative = toxicity, hits mostly cytotoxic; AID 686971; HT-1080 IDH1 knockdown viability, ATP luminescence, 48 h;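 note: potency is the fitted concentration of half-maximal effect; 0% = DMSO wells and -100% = cell-free medium wells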
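Viability of IDH1-knockdown HT-1080 fibrosarcoma cells was assessed by CellTiter-Glo after 48 h at 37 °C with titrated compound; concentration-effect curves were classified by fit quality and response size.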
DT40 TDP1 CPT = DT40-hTDP1 cell growth loss with CPT; 420,000 compounds, 12% hits; AID 686979; chicken DT40 Tdp1-/-;hTDP1 cells + 20 nM CPT, ATP luminescence, 48 h; Potency, µM (doses to about 46.2 µM), for the others: at the highest dose activity change, negative = growth inhibition, hits mostly inhibitors; note: potency is the fitted concentration of half-maximal effect; nearly all actives have a fitted effect of over 55% in size
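Chicken DT40 Tdp1-/- cells complemented with human TDP1, 400 cells/well, exposed to compounds plus 20 nM camptothecin for at least 48 h at 37 C; viability read as ATP content by CellTiter-Glo luminescence.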
Active calls of the source: *; ? = inconclusive; / = not tested or not shown. Unless noted, calls come from the whole dose curve; as a rule, active = well fitted curve in the direction sought with a large enough effect; inconclusive = small, poorly fitted or top-dose-only effect, or another doubt; inactive = no such curve, though single readings can be large; an effect the other way counts as inactive or inconclusive. Unless noted, % is set by controls: 0 for no effect and ±100 for the full control effect.

SMILES | ELG1 DNA repair | DT40 TDP1 no CPT | HT1080-NT tox | IL1B secr inh | HT1080 IDH1KD tx | DT40 TDP1 CPT
O=C(COC(=O)/C=C/c1ccc2ccccc2n1)NNC(=O)c1ccc([N+](=O)[O-])cc1 | ? | -9.1% | 14.1% | -52.6* | 8.8% | 9.9%
O=C1COc2ccc(-c3cc(-c4ccc(Cl)cc4)c4c(n3)-c3ccccc3OC4)cc2N1 | / | 2.31µM* | / | / | / | 1.03µM*
COc1ccc2c(c1)OC[C@H]1[C@H]2N2C(=O)c3cc(Br)ccc3NC(=O)[C@@]2(C)[C@H]1c1ccccc1 | -0.7% | ? | 5.1% | -12.8 | -2.3% | -5.7%
COc1ccc(C(O)c2nc(-c3cccc4cccnc34)cs2)cc1 (stereo unspecified) | / | -23.8% | 18.2% | -14.7 | -2.5% | -13.9%
CC(C)(C)OC(=O)CNC(=O)c1[nH]cnc1C(=O)NCCCCCNC(=O)OC(C)(C)C | ? | 14.6µM* | -9.6% | 1.0 | -22.1% | 23.1µM*
COc1ccccc1-c1nnc(NC(=O)c2ccc(S(=O)(=O)N(C)C)cc2)o1 | ? | 23.1µM* | -23.8% | 7.0 | ? | ?
CC(=O)c1ccc(N2CCC(c3cc(-c4ccc(Cl)cc4)n[nH]3)CC2)c([N+](=O)[O-])c1 | ? | 4.61µM* | ? | 24.9 | ? | 7.31µM*
CNS(=O)(=O)c1cn(CC(=O)Nc2ccc(OC)cc2OC)cc1S(=O)(=O)NC | / | -6.5% | / | / | / | -13.3%
O=C(Cn1ncc2c1-c1ccccc1OC2)N1CCN(c2ccccc2F)CC1 | / | 18.4µM* | / | / | / | ?
COc1ccc(S(=O)(=O)N2CCSC2c2ccc(OC)c(OC)c2)cc1 (stereo unspecified) | 23.1µM* | 16.4µM* | 11.5% | -0.6 | -18.6% | ?
COc1ccc(C(=O)N2CCCCC2CCN2CCCCC2)cc1 (stereo unspecified) | / | 0.6% | / | / | / | -6.1%
CCOc1ccc(-c2noc(CSc3nnc(-c4ccccc4)n3-c3ccccc3)n2)cc1 | / | 11.6µM* | / | / | / | 20.6µM*
COc1ccc(-c2csc(N(C)C(=O)c3ccco3)n2)cc1 | ? | -29.8% | 20.5% | -4.2 | -1.0% | -9.4%
COc1ccc(NC(=O)C2=NN(c3ccccc3)C(=O)CC2)cn1 | -1.0% | -21.2% | -4.7% | -0.6 | 8.3% | ?
O=C(O)c1ccc(NC(=S)NC(=O)c2ccc(-c3ccccc3)cc2)cc1 | ? | ? | ? | ? | ? | 13.9%
COc1ccc(OCC(O)Cn2c(N)nc3c2c(=O)[nH]c(=O)n3C)cc1 (stereo unspecified) | 2.8% | -26.9% | 15.8% | 28.1 | 8.3% | 1.2%
COc1ccc2cc(C(=O)C3CCCN(Cc4cnc(N5CCOCC5)s4)C3)ccc2c1 (stereo unspecified) | ? | 18.4µM* | -2.7% | ? | -16.0% | ?
Cc1cccc(C)c1NC(=O)N1CCN(c2nc3ccccc3s2)CC1 | 19.1% | ? | 6.0% | 14.5 | ? | 11.6µM*
O=C1NC(=O)C([N+](=O)[O-])=C(O)C1=O | / | -5.4% | 0.5% | 19.3 | 3.1% | 0.3%
Cc1cc(C)nc(SC(C(=O)O)c2ccccc2)n1 (stereo unspecified) | ? | -6.5% | 16.7% | 11.6 | 3.1% | 1.8%
CCn1c(CN2CCCCC2)nc2cc(NC(=O)c3ccc([N+](=O)[O-])cc3)ccc21 | / | 9.2µM* | / | / | / | 9.2µM*
O=C(NCc1nc2ccccc2[nH]1)C1=C[C@@H](c2csc3ccccc23)C[C@@H](OCc2ccc(CO)cc2)O1 | ? | 20.6µM* | -13.9% | 0.0 | -4.0% | ?
CC(C)[C@@H]1Cc2[nH][nH]c(=O)c2[C@H](c2ccc(F)cc2)O1 | / | ? | 17.0% | 0.0 | -2.1% | 1.3%
Cc1cccc(NC(=O)c2nc[nH]c2C(=O)NCc2ccccc2)c1 | -13.4% | ? | -23.6% | -4.5 | -10.8% | ?
